Results filed as inconclusive are left out. Where a call stands in place of a potency, no number is given. Calls of active or inactive are those of the source. Unless noted, calls come from the whole dose curve; as a rule, active = well fitted curve in the direction sought with a large enough effect; inconclusive = small, poorly fitted or top-dose-only effect, or another doubt; inactive = no such curve, though single readings can be large; an effect the other way counts as inactive or inconclusive.
Assays:
[1] = biological target: Glutaminase kidney isoform, mitochondrial (Homo sapiens) (UniProt O94925); test: qHTS for Inhibitors of Glutaminase (GLS): LOPAC Validation (AID 624146);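 note: glutamate product detected by oxidase and peroxidase coupled Amplex red fluorescence gain; series mostly up to about 46 µM; nearly all actives have a fitted effect of over 60% in size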
How it was run: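 Read-out is an Amplex red fluorescence increase coupled through glutamate oxidase and HRP, measured before and after 30 min room-temperature incubation. hKGA is in 45 mM KH2PO4 (pH 8.2) with 0.02% Tween-20; glutamine added as 1mM solution.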

[2] = S16 Schwann cell viability assay (CellTiter-Glo assay) (AID 624031);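 note: cellular ATP luminescence as a viability measure; series mostly up to about 58 µM; nearly all actives have a fitted effect of over 70% in size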
How it was run: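 Luminescent ATP read-out (CellTiter-Glo) after 24 h compound exposure of native S16 rat Schwann cells at 37 °C. Signals were normalized between cell-free wells and DMSO-treated cells, set as 0% activity.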

[3] = S16 Schwann cell PMP22 intronic element firefly luciferase assay (AID 624032); note: nearly all actives have a fitted effect of over 30% in size; note: potency is the fitted concentration of half-maximal effect
How it was run: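 Luciferase reporter of PMP22 intronic-element expression in stably transfected S16 rat Schwann cells, read by ONE-Glo luminescence after 24 h compound exposure at 37 C. Activity scaled between DMSO (0%) and positive-control PTC124; concentration-effect curves quality-classified.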

[4] = S16 Schwann cell PMP22 intronic element beta-lactamase assay (AID 624044; calls by dose curve; note: nearly all actives have a fitted effect of over 15% in size)
How it was run: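 Rat S16 Schwann cells with beta-Lac driven by a PMP22 intronic element, compound-treated 24 h at 37 °C. LiveBLAzer FRET B/G read: 460 nm normalized to potassium clavulanate vs DMSO; 535 nm FRET as viability; concentration-effect curves classified.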

[5] = biological target: Luciferin 4-monooxygenase (Photinus pyralis) (UniProt P08659); test: Biochemical firefly luciferase enzyme assay for NPC (AID 624030);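 note: purified P. pyralis luciferase at 10 nM with luciferin and ATP substrate; series mostly up to about 59 µM; nearly all actives have a fitted effect of over 70% in size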
How it was run: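 Direct inhibition of firefly luciferase enzyme (10 nM final, 50 mM Tris Acetate) assessed by luminescence within 5 minutes. Percent activity scaled between DMSO and PTC124 positive control, with concentration-effect curves classified by fit quality and response.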

[6] = qHTS of Trypanosoma Brucei Inhibitors: LOPAC Validation (AID 624147)
How it was run: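 Enzyme and substrate buffer are dispensed first and compound is pin-transferred. ADP at 130 uM final then starts the reaction, which runs 45 min at room temperature. Detection reagent is added for 10 min before luminescence is imaged.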

Glutaminase kidney isoform, mitochondrial (Homo sapiens), sequence (O94925 whole entry, looked up, canonical isoform): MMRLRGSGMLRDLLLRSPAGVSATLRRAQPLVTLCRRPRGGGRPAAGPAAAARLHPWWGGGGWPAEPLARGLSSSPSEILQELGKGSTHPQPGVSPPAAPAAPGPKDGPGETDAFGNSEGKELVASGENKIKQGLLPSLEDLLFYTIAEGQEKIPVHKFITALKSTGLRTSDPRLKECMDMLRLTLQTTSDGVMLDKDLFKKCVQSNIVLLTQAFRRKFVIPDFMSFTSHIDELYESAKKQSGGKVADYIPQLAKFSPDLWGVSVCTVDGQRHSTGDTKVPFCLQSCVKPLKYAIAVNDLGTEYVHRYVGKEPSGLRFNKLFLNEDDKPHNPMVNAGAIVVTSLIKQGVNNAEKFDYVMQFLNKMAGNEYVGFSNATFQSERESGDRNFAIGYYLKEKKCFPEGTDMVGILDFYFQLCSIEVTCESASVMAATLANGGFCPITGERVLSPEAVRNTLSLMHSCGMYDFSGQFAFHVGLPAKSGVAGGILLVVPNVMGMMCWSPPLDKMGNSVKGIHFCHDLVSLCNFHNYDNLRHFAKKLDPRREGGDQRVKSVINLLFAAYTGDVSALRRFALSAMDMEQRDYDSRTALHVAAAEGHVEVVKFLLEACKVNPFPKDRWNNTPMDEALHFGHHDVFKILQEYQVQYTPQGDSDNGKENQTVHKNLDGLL
Luciferin 4-monooxygenase (Photinus pyralis), sequence (P08659 whole entry, looked up): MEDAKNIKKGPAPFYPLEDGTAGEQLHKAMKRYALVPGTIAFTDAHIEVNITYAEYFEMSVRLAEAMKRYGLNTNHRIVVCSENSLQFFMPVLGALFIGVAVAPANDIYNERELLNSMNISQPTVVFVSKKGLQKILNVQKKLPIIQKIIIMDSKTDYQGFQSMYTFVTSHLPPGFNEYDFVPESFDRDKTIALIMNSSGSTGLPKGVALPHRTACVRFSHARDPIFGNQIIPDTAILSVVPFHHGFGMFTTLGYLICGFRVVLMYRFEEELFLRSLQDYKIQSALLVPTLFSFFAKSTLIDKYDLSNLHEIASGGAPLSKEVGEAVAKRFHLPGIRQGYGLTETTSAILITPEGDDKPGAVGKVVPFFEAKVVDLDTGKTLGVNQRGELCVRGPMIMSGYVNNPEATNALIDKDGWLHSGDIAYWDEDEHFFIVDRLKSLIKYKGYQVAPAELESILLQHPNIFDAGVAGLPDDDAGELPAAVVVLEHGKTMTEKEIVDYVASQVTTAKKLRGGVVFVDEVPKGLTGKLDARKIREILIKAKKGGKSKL

## OCC1O[C@H]([S-])[C@H](O)[C@@H](O)[C@@H]1O.[Au+] (stereo not given in full)
[1]
  Potency: inactive

## COc1cc(/C=C/C(=O)CC(=O)/C=C/c2ccc(O)c(OC)c2)ccc1O
[2]
  Potency: inactive
[3]
  Potency: 20.3 µM (active)
[4]
  Potency: inactive

## Cc1[nH]cnc1CN1CCc2c(c3ccccc3n2C)C1=O
[5]
  Potency: inactive
[2]
  Potency: inactive
[3]
  Potency: inactive

## CC1(C)[C@@H](O)CC[C@]2(C)[C@H]3C(=O)C=C4[C@@H]5C[C@@](C)(C(=O)O)CC[C@]5(C)CC[C@@]4(C)[C@]3(C)CC[C@@H]12
[5]
  Potency: inactive
[2]
  Potency: inactive
[3]
  Potency: 8.09 µM (active)
[4]
  Potency: inactive

## O=C(c1ccc(Cl)cc1)N1CCN(c2ccc([N+](=O)[O-])c3ncccc23)CC1
[1]
  Potency: inactive
[6]
  Potency: inactive

## CC1OC1P(=O)(O)O (stereo not given)
[5]
  Potency: inactive
[2]
  Potency: inactive
[3]
  Potency: inactive
[6]
  Potency: inactive

## CC(=O)c1ccc(OCC(=O)N2CCCCC2)cc1
[5]
  Potency: inactive

## CNCC[C@H](Oc1ccc(C(F)(F)F)cc1)c1ccccc1
[1]
  Potency: inactive
[6]
  Potency: inactive

## CCCCCCCCc1ccc(-c2ccc(C(=O)O)cc2)cc1
[1]
  Potency: inactive
[6]
  Potency: inactive

## CC[C@@H](C)[C@H]1O[C@]2(CC[C@H]1C)C[C@@H]1C[C@@H](CC=C(C)[C@@H](O[C@H]3C[C@H](OC)[C@@H](O[C@H]4C[C@H](OC)[C@@H](O)[C@H](C)O4)[C@H](C)O3)[C@@H](C)C=CC=C3CO[C@@H]4[C@H](O)C(C)=C[C@@H](C(=O)O1)[C@]34O)O2
[1]
  Potency: inactive
[6]
  Potency: inactive

## Cc1c(N)c(=O)n(-c2ccccc2)n1C
[5]
  Potency: inactive

## CCCCCC(O)c1cccc(OCc2ccc3ccccc3n2)c1 (stereo not given)
[1]
  Potency: inactive
[6]
  Potency: inactive

## COc1cccc(OC)c1OCCNCC1COc2ccccc2O1 (stereo not given)
[1]
  Potency: inactive
[6]
  Potency: inactive

## COC(=O)C1=C(C)NC(C)=C(C(=O)OCC(C)=O)C1c1ccccc1[N+](=O)[O-] (stereo not given)
[5]
  Potency: inactive

## NC(=O)C(c1ccccc1)(c1ccccc1)[C@@H]1CCN(CCc2ccc3c(c2)CCO3)C1
[5]
  Potency: inactive
[2]
  Potency: inactive

## CO[C@@]1(NC(=O)Cc2cccs2)C(=O)N2C(C(=O)O)=C(COC(N)=O)CS[C@@H]21
[5]
  Potency: inactive

## CCC1C(=O)OCC1Cc1cncn1C (stereo not given)
[5]
  Potency: inactive
[2]
  Potency: inactive
[3]
  Potency: inactive
[4]
  Potency: inactive
[1]
  Potency: inactive
[6]
  Potency: inactive

## Cc1cc(NC2CCCCC2)nc(-n2nc(C)cc2C)n1
[1]
  Potency: inactive
[6]
  Potency: inactive

## NS(=O)(=O)C#Cc1ccccc1
[1]
  Potency: inactive
[6]
  Potency: inactive

## CCCCCCCCCCCCCCCC(=O)OC(CC(=O)O)C[N+](C)(C)C (stereo not given)
[1]
  Potency: inactive
[6]
  Potency: inactive

## Cc1cc2c(cc1Cl)N(C(=O)Nc1ccc(Oc3cccnc3C)nc1)CC2
[1]
  Potency: inactive
[6]
  Potency: inactive

## O=C(/C=C/c1ccccc1)NCCO
[2]
  Potency: inactive
[3]
  Potency: inactive
[4]
  Potency: inactive

From PubChem BioAssay (NCATS)
